# A number with no mark means an inactive call. The source made the active and inactive calls. The call rests on the fitted dose curve.
# Molecular target: Acetylcholinesterase (Homo sapiens) (UniProt P22303)
# Assay: Acetylcholinesterase (AChE) small molecule antagonists: enzyme-based qHTS assay (AID 1347397); further: nearly all actives have a fitted effect of over 55% in size
# Details: Potency: AChE enzyme activity inhibition; outcome: AChE enzyme activity inhibition; series mostly up to 115 µM; activity change, negative = inhibition: at the top concentration
# In short: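 Colorimetric DTNB read-out of thiocholine released from acetylthiocholine by recombinant human AChE (50 mU/mL as dispensed). Compounds were preincubated 30 min at RT before substrate/DTNB addition, with a 10 min RT reaction.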
# On the % scale 0 is the no-effect control and ±100 the full control effect.
# Acetylcholinesterase (Homo sapiens), sequence (P22303 whole entry, looked up): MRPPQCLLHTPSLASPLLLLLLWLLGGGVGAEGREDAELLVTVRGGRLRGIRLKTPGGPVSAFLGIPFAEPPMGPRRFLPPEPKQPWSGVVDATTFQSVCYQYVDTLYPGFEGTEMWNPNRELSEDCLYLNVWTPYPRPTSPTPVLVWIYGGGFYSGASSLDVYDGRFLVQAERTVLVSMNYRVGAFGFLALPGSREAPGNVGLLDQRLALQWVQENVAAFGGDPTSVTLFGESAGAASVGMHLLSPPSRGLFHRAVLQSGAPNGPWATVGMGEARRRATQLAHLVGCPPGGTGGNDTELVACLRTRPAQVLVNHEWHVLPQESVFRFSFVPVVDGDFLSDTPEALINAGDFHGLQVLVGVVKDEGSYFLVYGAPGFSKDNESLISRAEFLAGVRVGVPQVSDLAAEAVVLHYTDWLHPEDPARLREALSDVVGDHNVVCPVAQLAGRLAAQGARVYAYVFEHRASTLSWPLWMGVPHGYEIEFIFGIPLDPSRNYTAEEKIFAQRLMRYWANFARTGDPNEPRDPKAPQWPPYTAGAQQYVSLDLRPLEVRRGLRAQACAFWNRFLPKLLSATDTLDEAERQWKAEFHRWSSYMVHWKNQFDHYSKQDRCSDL
Compound,"activity change, negative = inhibition",Potency
Nc1cc([N+](=O)[O-])cc(Cl)c1O,5.2%,
c1cc2ccc3ccc4ccc5cccc6c(c1)c2c3c4c56,0.28% [at 4.07 µM],
O=C(COCCOCCOCC(=O)Nc1c(I)cc(I)c(C(=O)O)c1I)Nc1c(I)cc(I)c(C(=O)O)c1I,1.3% [at 53 µM],
O=C(O)C1CCC(C(=O)O)CC1 (stereo not given),0.46%,
O=C1OC(=O)C2CC=CCC12 (stereo not given),-0.278%,
CCC(=O)Nc1ccc(O)cc1,0.397% [at 53 µM],
O=C1O[C@H]([C@@H](O)CO)C(O)=C1O,,inactive
c1ccc2nccnc2c1,-0.136%,
C=COC(=O)C(C)(CC)CCC(C)C (stereo not given),1.26%,
COC(=O)Nc1nc2ccc(C(=O)C3CC3)cc2[nH]1,0.801% [at 53 µM],
COc1ccc(-c2cc(C(F)F)nn2-c2ccc(S(N)(=O)=O)cc2)cc1F,-3.42% [at 53 µM],
CCC(CC)(CC(=O)Nc1cccc(/C=C/c2nc(C3CCC3)cs2)c1)C(=O)O,0.422% [at 53 µM],
COC(=O)CCS,-0.305%,
C/C(C=O)=C\c1ccccc1,-0.409%,
NCCCN1CCN(CCCN)CC1,1.66%,
CC1=NC(C)OC1C (stereo not given),5.29%,
CCC(=O)O[C@]1(C(=O)CCl)[C@@H](C)C[C@H]2[C@@H]3CCC4=CC(=O)C=C[C@]4(C)[C@@]3(F)[C@@H](O)C[C@@]21C,-2.06% [at 53 µM],
OB(O)O,,inactive
O=C(c1ccc(O)cc1)c1ccc(O)cc1,-11.6%,
CC(C)(N=C=O)c1cccc(C(C)(C)N=C=O)c1,,inactive

Compound,"activity change, negative = inhibition",Potency
CN1C(=O)c2ccccc2C1=O,2.11%,
CC(=O)c1ccc(C(C)=O)cc1,-0.11%,
COC(=O)c1c(Cl)c(Cl)c(C(=O)OC)c(Cl)c1Cl,,inactive
CCOC(=O)C(C)C(C)=O (stereo not given),0.543%,
CC(C)(CO)COC(=O)C(C)(C)CO,,inactive
OCCN1CCN(CCCN2c3ccccc3C=Cc3ccccc32)CC1,2.97% [at 53 µM],
Cc1cc(Br)ccc1NC(=O)CCl,2.62%,
COC(=O)N/N=C/c1c[n+]([O-])c2ccccc2[n+]1[O-],0.585% [at 53 µM],
NCCO,,inactive
O=C1CCCCCCCCCCCCCC1,0.138%,
CCCCCCCCCOS(=O)(=O)O,-0.526%,
CO[Si](CCCNCCN)(OC)OC,,inactive
Cc1ccc(C(=O)Nc2ccc(S(=O)(=O)O)c3cc(S(=O)(=O)O)cc(S(=O)(=O)O)c23)cc1NC(=O)c1cccc(NC(=O)Nc2cccc(C(=O)Nc3cc(C(=O)Nc4ccc(S(=O)(=O)O)c5cc(S(=O)(=O)O)cc(S(=O)(=O)O)c45)ccc3C)c2)c1,0.418% [at 53 µM],
CC(C)(c1ccc(Oc2ccc(N)cc2)cc1)c1ccc(Oc2ccc(N)cc2)cc1,0.136%,
CC1=CC[C@H](C(C)C)C=C1,-2.69%,
Oc1c(Cl)cc(Cl)c(Cl)c1Cl,,inactive
Cc1ccccc1N=C(N)Nc1ccccc1C,-1.9%,
COc1ccc(O)cc1,,inactive
C[C@]12C=CC(=O)C=C1CC[C@@H]1[C@@H]2C(=O)C[C@@]2(C)[C@H]1CC[C@]2(O)C(=O)CO,,inactive
COc1ccc2nc(S(=O)Cc3ncc(C)c(OC)c3C)[nH]c2c1 (stereo not given),,inactive

# Source: PubChem BioAssay (Tox21)
